Records with an inconclusive call do not appear. The source made the active and inactive calls. The call rests on the fitted dose curve; in most records, active means well fitted curve in the direction sought with a large enough effect; inconclusive means small, poorly fitted or top-dose-only effect, or another doubt; inactive means no such curve, though single readings can be large; an effect the other way counts as inactive or inconclusive.
System: not listed separately
Assay: Quantitative high throughput screen for delayed death inhibitors of the malarial parasite plastid, 48 hour incubation (AID 488752); further: on the % scale 0 is the no-effect control and ±100 the full control effect; nearly all actives have a fitted effect of over 65% in size
Settings: Plasmodium falciparum growth; series mostly up to 28.7 µM; activity change, negative = inhibition: at the top concentration
Method in brief: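 Erythrocytes infected with firefly luciferase-expressing P. falciparum (2% hematocrit, 0.1% parasitemia) cultured with compound for 48 h at 37 C, 5% CO2, in RPMI 1640/0.5% Albumax. Growth inhibition read as loss of luminescence.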

Row | SMILES | activity change, negative = inhibition
1 | CC1CNCCN1S(=O)(=O)c1cccc2cnccc12 (stereo unspecified) | -1.98% (inactive)
2 | Oc1cc2c(cc1O)C(c1ccccc1)CNCC2 (stereo unspecified) | 13.2% (inactive)
3 | CCCCCCCCCCCCCCCCCCOC[C@H](COP(=O)([O-])OCC[N+](C)(C)C)OC | -1.29% (inactive)
4 | O=C(O)C1=CCCNC1 | -5.39% (inactive)
5 | O=C1Nc2ccc(I)cc2/C1=C/c1cc(Br)c(O)c(Br)c1 | -91.3% (inactive)

Molecular target: Thioredoxin reductase 1, cytoplasmic (Rattus norvegicus) (UniProt O89049)
Sequence (O89049 whole entry, looked up): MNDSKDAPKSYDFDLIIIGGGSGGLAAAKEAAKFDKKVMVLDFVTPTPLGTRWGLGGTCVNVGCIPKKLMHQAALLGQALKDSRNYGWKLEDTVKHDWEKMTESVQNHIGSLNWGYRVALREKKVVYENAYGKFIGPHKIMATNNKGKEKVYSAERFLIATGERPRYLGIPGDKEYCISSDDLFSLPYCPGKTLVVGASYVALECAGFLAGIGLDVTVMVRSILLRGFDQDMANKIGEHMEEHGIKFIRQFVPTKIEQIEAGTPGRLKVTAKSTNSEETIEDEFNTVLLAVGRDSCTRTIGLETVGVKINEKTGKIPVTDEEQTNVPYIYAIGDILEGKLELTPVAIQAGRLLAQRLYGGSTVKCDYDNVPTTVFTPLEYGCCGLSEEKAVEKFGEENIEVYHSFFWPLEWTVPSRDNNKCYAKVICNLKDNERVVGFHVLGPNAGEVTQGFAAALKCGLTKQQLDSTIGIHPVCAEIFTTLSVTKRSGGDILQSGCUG
Assay: qHTS Assay for Substrates of Mammalian Selenoprotein Thioredoxin Reductase 1 (TrxR1) (AID 488772);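 further: NADPH fluorescence in the first read after selenite addition and not the 8 min delta; 0% is about no effect; a drop in NADPH fluorescence below the no-compound background marks a TrxR1 substrate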
Settings: purified TrxR1, NADPH consumption substrate assay; series mostly up to 57.1 µM; activity change, negative = NADPH consumption: at the top concentration
Method in brief: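 Quantitative HTS in Tris-HCl buffer at pH 7.5 with EDTA and Tween-20, using rat TrxR1, 400 uM NADPH and 400 uM selenite (final). A fall in initial NADPH fluorescence relative to background marked substrate behaviour.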

Row | SMILES | activity change, negative = NADPH consumption
6 | O=C1Cc2c([nH]c3ccc(Br)cc23)-c2ccccc2N1 | 0.935% (inactive)
7 | Cn1cc(C(F)(F)F)nc1-c1ccc(OCC(O)CNCCOc2ccc(O)c(C(N)=O)c2)cc1 (stereo unspecified) | -10.7% (inactive)
8 | C[C@](Cc1ccc(O)c(O)c1)(NN)C(=O)O | -4.24% (inactive)
9 | CN1Cc2sccc2C(c2ccc(O)c(O)c2)C1 (stereo unspecified) | 3.2% (inactive)
10 | Nc1ccc(-c2ccc3ccccc3n2)cc1 | 0.0267% (inactive)
11 | CNCCc1cnc(CCC(c2ccccc2)c2ccccc2)[nH]1 | -8.94% (inactive)
12 | O=C(O)/C(=C/c1c(C(=O)O)[nH]c2cc(Cl)cc(Cl)c12)c1ccccc1 | -10% (inactive)
13 | Nc1nc2c(nc(Br)n2C2OC3COP(=O)(O)O[C@@H]3C2O)c(=O)[nH]1 (stereo partly specified) | -6.24% (inactive)
14 | Nc1nc2c(cnn2CCc2ccccc2)c2nc(-c3ccco3)nn12 | 1.45% (inactive)
15 | N#Cc1cc([N+](=O)[O-])c2sc(C(N)=O)[n+]([O-])c2c1 | -10% (inactive)
16 | CCCCCCCCCC(=O)NC(CN1CCOCC1)[C@H](O)c1ccccc1 (stereo partly specified) | -3.41% (inactive)
17 | Oc1ccc(/C=C/c2ccc(/C=C/c3ccc(O)cc3)c(Br)c2)cc1 | 24.6% (inactive)
18 | O=C(O)C1=CCCNC1 | -3.54% (inactive)
19 | S=C(S)N1CCCC1 | 1.58% (inactive)
20 | C[C@H](NC(=O)/C(C#N)=C/c1ccc(O)c(O)c1)c1ccccc1 | -1.73% (inactive)
21 | CC[C@H](NC(=O)c1c(C)c(-c2ccccc2)nc2ccccc12)c1ccccc1 | -12.3% (inactive)
22 | C=C1C[C@@]23CC[C@H]4[C@@](C)(CCC[C@@]4(C)C(=O)OC4OC(CO)C(O)C(O)C4O)[C@@H]2CC[C@]1(OC1OC(CO)C(O)C(O)C1OC1OC(CO)C(O)C(O)C1O)C3 (stereo partly specified) | -0.0516% (inactive)
23 | N#CC(=C(\N)Sc1ccccc1N)/C(C#N)=C(/N)Sc1ccccc1N | -15.5% (inactive)
24 | CCCCCCC(=O)OC1CC(C)(C)NC(C)(C)C1 | -4.51% (inactive)
25 | NCCNS(=O)(=O)c1cccc2c(Cl)cccc12 | -6.48% (inactive)
26 | COc1cc(/C=C(\C#N)C(=O)Nc2nnc(C(F)(F)F)s2)ccc1OCc1ccc(C(F)(F)F)cc1C(F)(F)F | -8.46% (inactive)
27 | OC[C@H]1O[C@H](n2cnc3c(N[C@H]4CCC[C@@H]4O)ncnc32)[C@H](O)[C@@H]1O | -7.15% (inactive)
28 | CCc1ccc2c(-c3cccc(Cl)c3)nc(=O)n(CC)c2n1 | -6.72% (inactive)
29 | NC(=Nc1ccccc1)NC(=O)c1nc(Cl)c(N)nc1N | 19.2% (inactive)
30 | C[C@H]1CC2C3CCC4=CC(=O)C=C[C@]4(C)[C@@]3(Cl)[C@@H](O)C[C@]2(C)[C@@]1(O)C(=O)CO (stereo partly specified) | -3.23% (inactive)
31 | O=C1NC(=O)c2cc(Nc3ccccc3)c(Nc3ccccc3)cc21 | -2.85% (inactive)

Molecular target: Thioredoxin reductase 1, cytoplasmic (Rattus norvegicus) (UniProt O89049)
Assay: qHTS Assay for Inhibitors of Mammalian Selenoprotein Thioredoxin Reductase 1 (TrxR1) (AID 488773); further: nearly all actives have a fitted effect of over 40% in size; further: potency means the concentration at half of the fitted maximal effect;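 on activity change, negative = inhibition: drop in NADPH fluorescence over an 8 min run after selenite addition; on the % scale 0 is the no-effect control and ±100 the full control effect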
Settings: purified TrxR1 enzyme activity; Potency: inhibition; series mostly up to 57.1 µM; activity change, negative = inhibition: at the top concentration
Method in brief: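 Steps: enzyme (90 nM) plus NADPH (400 uM final), 5 min at ~22 deg C; compound added, 15 min; selenite (400 uM final) added; fluorescence followed for 8 min. Concentration-response curves derived from the normalized delta values.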

Row | SMILES | activity change, negative = inhibition | Potency
32 | Cn1cc(C(F)(F)F)nc1-c1ccc(OCC(O)CNCCOc2ccc(O)c(C(N)=O)c2)cc1 (stereo unspecified) | -1.25% (inactive) | 
33 | CC1CNCCN1S(=O)(=O)c1cccc2cnccc12 (stereo unspecified) | -1.59% (inactive) | 
34 | C[C@](Cc1ccc(O)c(O)c1)(NN)C(=O)O |  | 8.44 µM (active)
35 | CN1Cc2sccc2C(c2ccc(O)c(O)c2)C1 (stereo unspecified) |  | 16.8 µM (active)
36 | Nc1ccc(-c2ccc3ccccc3n2)cc1 | -15.4% (inactive) | 
37 | CC(O)C(O)[C@H]1CNc2nc(N)[nH]c(=O)c2N1 (stereo partly specified) | 35.6% (inactive) | 
38 | CNCCc1cnc(CCC(c2ccccc2)c2ccccc2)[nH]1 | -4.13% (inactive) | 
39 | Oc1cc2c(cc1O)C(c1ccccc1)CNCC2 (stereo unspecified) | -9.13% (inactive) | 
40 | O=C(O)/C(=C/c1c(C(=O)O)[nH]c2cc(Cl)cc(Cl)c12)c1ccccc1 | -5.59% (inactive) | 
41 | Nc1nc2c(nc(Br)n2C2OC3COP(=O)(O)O[C@@H]3C2O)c(=O)[nH]1 (stereo partly specified) | -3.89% (inactive) | 
42 | Nc1nc2c(cnn2CCc2ccccc2)c2nc(-c3ccco3)nn12 | 0.561% (inactive) | 
43 | N#Cc1cc([N+](=O)[O-])c2sc(C(N)=O)[n+]([O-])c2c1 | 23% (inactive) | 
44 | CCCCCCCCCC(=O)NC(CN1CCOCC1)[C@H](O)c1ccccc1 (stereo partly specified) | -4.04% (inactive) | 
45 | S=C(S)N1CCCC1 | -0.0125% (inactive) | 
46 | CCCCCCCCCCC(C)(C)C(=O)Nc1c(OC)cc(OC)cc1OC | 2.81% (inactive) | 
47 | CC[C@H](NC(=O)c1c(C)c(-c2ccccc2)nc2ccccc12)c1ccccc1 | 1.57% (inactive) | 
48 | C=C1C[C@@]23CC[C@H]4[C@@](C)(CCC[C@@]4(C)C(=O)OC4OC(CO)C(O)C(O)C4O)[C@@H]2CC[C@]1(OC1OC(CO)C(O)C(O)C1OC1OC(CO)C(O)C(O)C1O)C3 (stereo partly specified) | -3.66% (inactive) | 
49 | N#CC(=C(\N)Sc1ccccc1N)/C(C#N)=C(/N)Sc1ccccc1N | 39.6% (inactive) | 
50 | CCCCCCC(=O)OC1CC(C)(C)NC(C)(C)C1 | -6.18% (inactive) | 
51 | OC1(c2ccc(Cl)cc2)CCN(Cc2c[nH]c3ccccc23)CC1 | -0.51% (inactive) | 
52 | NCCNS(=O)(=O)c1cccc2c(Cl)cccc12 | -1.05% (inactive) | 
53 | CN(CC[C@@H](Oc1ccc(C(F)(F)F)cc1)c1ccccc1)CC(=O)O | -14% (inactive) | 
54 | OC[C@H]1O[C@H](n2cnc3c(N[C@H]4CCC[C@@H]4O)ncnc32)[C@H](O)[C@@H]1O | -7.52% (inactive) | 
55 | CCc1ccc2c(-c3cccc(Cl)c3)nc(=O)n(CC)c2n1 | -5.41% (inactive) | 
56 | NC(=Nc1ccccc1)NC(=O)c1nc(Cl)c(N)nc1N | 0.818% (inactive) | 
57 | C[C@H]1CC2C3CCC4=CC(=O)C=C[C@]4(C)[C@@]3(Cl)[C@@H](O)C[C@]2(C)[C@@]1(O)C(=O)CO (stereo partly specified) | -10% (inactive) | 
58 | O=C1NC(=O)c2cc(Nc3ccccc3)c(Nc3ccccc3)cc21 | -2.56% (inactive) | 
59 | CC[n+]1c(/C=C/C=C2/N(C)c3ccccc3C2(C)C)sc2ccccc21 | -16.5% (inactive) | 
60 | CSc1nc(N)c2ncn([C@@H]3O[C@H](COP(=O)(O)OP(=O)(O)O)C(O)[C@H]3O)c2n1 (stereo partly specified) | -3.83% (inactive) | 
61 | COc1ccc(CCn2nnnc2C2(c3ccc(C)cc3)CC2)cc1 | -1.73% (inactive) | 
